From PubChem
Sampled rows, rich in hits. Any-hit rate of the full collection: about 6.6%.
HT1080NT lethal: qHTS for induction of synthetic lethality in tumor cells producing 2HG: qHTS for the HT-1080-NT fibrosarcoma cell line; Potency, µM (highest dose often 46.1 µM), hits mostly cytotoxic; 360,000 compounds, 1.6% hits; HT-1080-NT fibrosarcoma viability, CellTiter-Glo ATP luminescence, 48 h;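 further: NT is the 2HG producing partner of a matched IDH1 knockdown line; nearly all actives have a fitted effect of over 55% in size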
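Compounds were tested in concentration-response format on HT-1080-NT cells for 48 hours at 37 degrees C. Cell viability came from CellTiter-Glo luminescence; curves were classified by r2, response magnitude and activity.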
TGFb SMAD3 inh: qHTS for Inhibitors of TGF-b. 410,000 compounds, 1.2% hits. HepG2 CAGA-GFP TGF-b/SMAD3 reporter, GFP fluorescence, 18 h; TGF-beta stimulated, 500 pg/mL final. Potency, µM (highest dose often 46.1 µM), most hits filed as inhibitors; further: nearly all actives have a fitted effect of over 65% in size
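Using HEPG2 CAGA-GFP reporter cells at 1000 cells/well, we pinned test compounds, stimulated with recombinant TGF-beta (500 pg/mL final) and measured total well GFP after 18 h.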
HT1080 IDH1KD tx: qHTS for induction of synthetic lethality in tumor cells producing 2HG: qHTS for the HT-1080-IDH1KD cell line; HT-1080 IDH1 knockdown viability, ATP luminescence, 48 h; Potency, µM (titrated, usually from 46.1 µM), hits mostly cytotoxic; 360,000 compounds, 2% hits; AID 686971, 2013
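Assay cells: HT-1080 with IDH1 knockdown, 750 per well, RPMI/5% FBS. Exposure: 48 h at 37 °C following 2 h pre-incubation. Read: CellTiter-Glo luminescence; fitted concentration-response, curve class assigned.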
KB-3-1 tox: qHTS assay for MDR1-selective chemotherapeutics: Primary screen using the parental adenocarcinoma cell KB-3-1 | Potency, µM (highest dose often 46.1 µM), usual class: cytotoxic | 400,000 compounds, 1.4% hits | KB-3-1 viability, CellTiter-Glo ATP luminescence, 72 h; further: nearly all actives have a fitted effect of over 60% in size
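Multi-concentration cytotoxicity screen in KB-3-1 cells grown in DMEM lacking phenol red with 10% FBS. After 72 h at 37 °C with compound, ATP-dependent luminescence was recorded.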
HepG2 viability: qHTS for Inhibitors of TGF-b: Cytotox Counterscreen | HepG2 CAGA-GFP viability, ATP luminescence, 18 h | Potency, µM (doses to about 46.1 µM), hits mostly cytotoxic | 410,000 compounds, 0.76% hits
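HepG2 CAGA-GFP cells (1000/well, DMEM with 1% FBS) received compound, then TGF-beta at 500 pg/mL final, and were incubated 18 hours at 37 degrees C. Viability was read by CellTiter-Glo luminescence. Media-only wells were set as complete cell-killing and DMSO as no toxicity.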
KB-V1 cytotox: qHTS assay for MDR1-selective chemotherapeutics: Primary screen using the drug-selected MDR subline cells KB-V1; Potency, µM (series often up to 46.1 µM), usual class: cytotoxic; 400,000 compounds, 3.4% hits; KB-V1 MDR cells viability, CellTiter-Glo, 72 h; further: nearly all actives have a fitted effect of over 60% in size
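Cytotoxicity via CellTiter-Glo luminescence after 72 h compound exposure at 37 degrees C. Cells: drug-selected KB-V1 line, DMEM phenol-red free plus 10% FBS. Compounds tested at multiple concentrations; normalized data fitted to concentration-effect curves.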
A number is an active result; n = inactive; u = inconclusive; x = no result given; ! = a repeat was not active; [ ] = remark or other dose. The call rests on the fitted dose curve; in most records, active means well fitted curve in the direction sought with a large enough effect; inconclusive means small, poorly fitted or top-dose-only effect, or another doubt; inactive means no such curve, though single readings can be large; an effect the other way counts as inactive or inconclusive.

SMILES	HT1080NT lethal	TGFb SMAD3 inh	HT1080 IDH1KD tx	KB-3-1 tox	HepG2 viability	KB-V1 cytotox
Oc1cccc(-c2nc(-c3cccs3)c(-c3cccs3)[nH]2)c1	x	14µM	x	x	n	x
COc1c(C)cc(S(=O)(=O)NCCc2c(C)[nH]c3ccccc23)c(C)c1C	x	u	x	u	n	n
O=C(Nc1nncs1)c1cccc(S(=O)(=O)N2CCc3ccccc32)c1	n	n	u	n	n	n
COc1cc(OC)c(-c2cc(C(=O)NCc3ccc(F)cc3)c3c(-c4ccccc4)[nH]nc3n2)cc1OC	x	u	x	n	11.2µM	n
Cc1ccc(NC(=O)COC(=O)c2cccc3c(=O)c(C)c(-c4ccccc4)oc23)cc1	n	n	n	n	n	n
COc1ccc(C2CC(=O)Nc3cc4c(cc32)OCO4)c(OC)c1 (stereo not given)	x	x	x	x	n	x
Cc1ccc(CSc2nc3ccncc3n2Cc2nc(-c3ccccc3C)oc2C)cc1	x	u	x	n	n	n
COc1ccc(N2CCOCC2)c(NC(=O)c2cc3ccccc3o2)c1	n	n	n	n	n	12µM
C[C@H]1c2cccc(O)c2C(O)=C2C(=O)[C@]3(O)C(O)=C(C(N)=O)C(=O)[C@@H](N(C)C)C3[C@@H](O)C21 (stereo not given in full)	u	n	23.1µM	n	n	n
O=C(Cn1cnc2c(NCc3ccccc3)ncnc21)NCc1ccccc1	8.2µM	n	6.5µM	2.9µM	n	7.3µM
CCCN1C(=O)C(Cc2nc3ccccc3c(=O)n2CC)c2ccccc21 (stereo not given)	x	x	x	x	n	x
Cc1[nH]nc(N=CC2=C(O)CC(C)(C)CC2=O)c1-c1ccccc1	n	n	n	u	n	23.1µM!
CCCCOc1ccc(C(=O)CCN2CCCCC2)cc1	u	u	18µM	n	n	n
Cc1ccc(Nc2nc(N)nc(CN3CCN(Cc4ccc5c(c4)OCO5)CC3)n2)cc1Cl	u	n	n	21µM	11µM	u
O=C(Nc1ccc(F)cc1F)c1ccc2c(c1)CCN2S(=O)(=O)c1ccc(Cl)cc1	x	n	x	n	n	n
COc1ccc(-c2cc(NCCc3ccncc3)n3ncnc3n2)cc1	n	n	n	n	n	n
O=C(Cn1c(=O)n(CCc2ccccc2)c(=O)c2cccnc21)Nc1ccc(F)cc1	x	u	x	u	n	n
CC1CC=CC2C1C(=O)N(Cc1ccccc1)C2c1ccc2ccccc2c1 (stereo not given)	x	11.2µM	x	x	n	x
Cc1nc2ccccn2c1C(=O)N/N=C/c1ccc2c(c1)OCO2	n	n	n	u	n	18µM
Cc1ccc(-c2n[nH]c(=O)c3ccccc23)cc1S(=O)(=O)Nc1ccccc1	26µM	n	21µM	u	n	21µM
O=C(Nc1ccccc1)N(Cc1ccccc1)CC(O)C(F)(F)F (stereo not given)	n	n	n[9.24 µM]	n	n	n
Cc1ccc(NC(=O)c2nc(C)n(-c3ccc([N+](=O)[O-])cc3)n2)cc1	n	n	n	n	n	11.6µM
CCC(C)c1ccc(OCC(=O)Nc2cccc3ccc(C)nc23)cc1 (stereo not given)	x	n	x	n	n	n
COc1cc(CCC(=O)Nc2nnc(C)s2)cc(OC)c1OC	6.51µM	n	7.31µM	u	n	u
O=C1Nc2cc(C(=O)NCCN3CCCCCC3)ccc2S/C1=C/c1ccccc1F	u	10µM	u	n	8.9µM	u
O=C(CSc1nc2nc(-c3cccs3)cc(C(F)(F)F)c2c(=O)[nH]1)Nc1c(F)c(F)c(F)c(F)c1F	12µM	n	n	u	n	n
NCCNc1ccc(C(=O)N2c3ccccc3Sc3ccccc32)cc1[N+](=O)[O-]	u	n	16µM	u	n	21µM
